From PubChem BioAssay (NCI)
This is part of a sample that, as a whole, favours compounds with a hit. Of some 83,000 tested, about 20% had one in any assay.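 How to read the values: 0–100, growth inhibition (40 = 60% inhibited); 0, no net growth; -100 to 0, cell death (-40 = 40% of starting cells died; -100 = all dead).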 Values without a mark were called inactive. Active and inactive are the calls of the source. How the source made its calls: active means growth percent below 10; inactive means the rest.

Assays:
Assay in all cases: NCI-60 one-dose screen, 48 h (100 = growth as untreated, 0 = no growth, -100 = all killed)
Conditions in all cases: 10 µM unless noted
MOLT-4 leukemia = test system: MOLT-4 leukemia
SR leukemia = test system: SR leukemia
RPMI-8226 leukemia = test system: RPMI-8226 leukemia
OVCAR-8 ovarian = test system: OVCAR-8 ovarian
OVCAR-5 ovarian = test system: OVCAR-5 ovarian
OVCAR-4 ovarian = test system: OVCAR-4 ovarian
SK-OV-3 ovarian = test system: SK-OV-3 ovarian
IGROV1 ovarian = test system: IGROV1 ovarian
OVCAR-3 ovarian = test system: OVCAR-3 ovarian
HS 578T breast = test system: HS 578T breast
NCI/ADR-RES ovarian = test system: NCI/ADR-RES ovarian
T-47D breast = test system: T-47D breast
BT-549 breast = test system: BT-549 breast
MDA-MB-435 melanoma = test system: MDA-MB-435 melanoma
SW-620 colon = test system: SW-620 colon
MCF7 breast = test system: MCF7 breast
HCT-116 colon = test system: HCT-116 colon
HCC-2998 colon = test system: HCC-2998 colon
KM12 colon = test system: KM12 colon

Question: For COC(=O)[C@@H](C)C[C@H](Cc1ccccc1)NC(=O)c1nc([C@@H](C[C@H](C(C)C)N(C)C(=O)[C@@H](NC(=O)[C@H]2CCCCN2C)C(C)C)OC(C)=O)sc1C(C)C, which growth (MOLT-4 leukemia) is on record?
Answer: 5.59% (active)

Question: And the growth (SR leukemia)?
Answer: 3.18% (active)

Question: And the growth (RPMI-8226 leukemia)?
Answer: 20.5%

Question: And the growth (OVCAR-8 ovarian)?
Answer: 2.95% (active)

Question: And the growth (OVCAR-5 ovarian)?
Answer: 27.1%

Question: And the growth (OVCAR-4 ovarian)?
Answer: 41.6%

Question: And the growth (SK-OV-3 ovarian)?
Answer: 26.8%

Question: What about the growth (IGROV1 ovarian) of the same molecule?
Answer: 19.8%

Question: And the growth (OVCAR-3 ovarian)?
Answer: -22.9% (active)

Question: And the growth (HS 578T breast)?
Answer: 4.24% (active)

Question: And the growth (NCI/ADR-RES ovarian)?
Answer: 8.7% (active)

Question: And the growth (T-47D breast)?
Answer: 53.1%

Question: And the growth (BT-549 breast)?
Answer: -35.6% (active)

Question: And the growth (MDA-MB-435 melanoma)?
Answer: -46.8% (active)

Question: What about the growth (SW-620 colon) of the same molecule?
Answer: 24.9%

Question: And the growth (MCF7 breast)?
Answer: 18.3%

Question: What about the growth (HCT-116 colon) of the same molecule?
Answer: -5.54% (active)

Question: And the growth (HCC-2998 colon)?
Answer: 3.15% (active)

Question: What about the growth (KM12 colon) of the same molecule?
Answer: 1.85% (active)

Question: Which growth (MOLT-4 leukemia) does the source give for CC(=O)O[C@H]1C(=O)[C@@]2(C)[C@H]([C@H](OC(=O)c3ccccc3)[C@]3(O)C[C@H](OC(=O)[C@H](OC(=O)OCC4COC(C)(C)O4)[C@@H](NC(=O)c4ccccc4)c4ccccc4)C(C)=C1C3(C)C)[C@]1(OC(C)=O)CO[C@@H]1C[C@@H]2O (stereo partly drawn) here?
Answer: 35.8%

Question: And the growth (SR leukemia)?
Answer: 35.7%

Question: What about the growth (RPMI-8226 leukemia) of the same molecule?
Answer: 13%

Question: And the growth (OVCAR-8 ovarian)?
Answer: 39.3%

Question: And the growth (OVCAR-5 ovarian)?
Answer: 20.8%

Question: What about the growth (OVCAR-4 ovarian) of the same molecule?
Answer: 79%

Question: And the growth (SK-OV-3 ovarian)?
Answer: 48.5%

Question: What about the growth (IGROV1 ovarian) of the same molecule?
Answer: 35.3%

Question: And the growth (OVCAR-3 ovarian)?
Answer: 15%

Question: And the growth (HS 578T breast)?
Answer: 30.5%

Question: And the growth (NCI/ADR-RES ovarian)?
Answer: 91.4%

Question: And the growth (T-47D breast)?
Answer: 40.7%

Question: And the growth (BT-549 breast)?
Answer: 38.2%

Question: And the growth (MDA-MB-435 melanoma)?
Answer: -49.6% (active)

Question: What about the growth (SW-620 colon) of the same molecule?
Answer: 38.7%

Question: And the growth (MCF7 breast)?
Answer: 18.9%

Question: What about the growth (HCT-116 colon) of the same molecule?
Answer: 19.2%

Question: What about the growth (HCC-2998 colon) of the same molecule?
Answer: 39.9%

Question: What about the growth (KM12 colon) of the same molecule?
Answer: 18.7%

Question: With CN(C)C1C(=O)C(C(N)=O)=C(O)C2(O)C(=O)C3=C(O)c4c(O)cccc4C(C)(O)C3CC12.[Cl][Sb]([Cl])[Cl] (stereo not drawn) as the molecule, how does the growth (MOLT-4 leukemia) read?
Answer: 36.9%

Question: And the growth (SR leukemia)?
Answer: 19.2%

Question: And the growth (RPMI-8226 leukemia)?
Answer: 15.4%

Question: And the growth (OVCAR-8 ovarian)?
Answer: 21.3%

Question: What about the growth (OVCAR-5 ovarian) of the same molecule?
Answer: 143%

Question: And the growth (OVCAR-4 ovarian)?
Answer: 44.2%

Question: What about the growth (SK-OV-3 ovarian) of the same molecule?
Answer: 76.9%

Question: What about the growth (IGROV1 ovarian) of the same molecule?
Answer: 45.1%

Question: What about the growth (OVCAR-3 ovarian) of the same molecule?
Answer: 38%

Question: And the growth (HS 578T breast)?
Answer: 31.7%

Question: And the growth (NCI/ADR-RES ovarian)?
Answer: 56.9%

Question: What about the growth (T-47D breast) of the same molecule?
Answer: 60.3%

Question: What about the growth (BT-549 breast) of the same molecule?
Answer: 15.5%

Question: What about the growth (MDA-MB-435 melanoma) of the same molecule?
Answer: 24.1%

Question: What about the growth (SW-620 colon) of the same molecule?
Answer: 34.7%

Question: What about the growth (MCF7 breast) of the same molecule?
Answer: 57.6%

Question: And the growth (HCT-116 colon)?
Answer: 11.9%

Question: And the growth (HCC-2998 colon)?
Answer: 39.6%

Question: And the growth (KM12 colon)?
Answer: 45.9%

Question: What does the source list for CC(=O)O[C@H](C[C@H](C(C)C)N(C)C(=O)[C@@H](NC(=O)[C@H]1CCCCN1C)C(C)C)c1nc(C(=O)N[C@@H](Cc2ccccc2)C[C@H](C)C(=O)O)c(C(C)C)s1?
Answer: growth (MOLT-4 leukemia): 7.85% (active); growth (SR leukemia): 7.04% (active); growth (RPMI-8226 leukemia): 17.4%; growth (OVCAR-8 ovarian): 6.46% (active); growth (OVCAR-5 ovarian): 39.1%; growth (OVCAR-4 ovarian): 46.9%; growth (SK-OV-3 ovarian): 27%; growth (IGROV1 ovarian): 20.6%; growth (OVCAR-3 ovarian): -28.1% (active); growth (HS 578T breast): 17%; growth (NCI/ADR-RES ovarian): 0.688% (active); growth (T-47D breast): 44%; growth (BT-549 breast): -23.3% (active); growth (MDA-MB-435 melanoma): -42% (active); growth (SW-620 colon): 27.3%; growth (MCF7 breast): 15.1%; growth (HCT-116 colon): 3.68% (active); growth (HCC-2998 colon): -2.79% (active); growth (KM12 colon): 4.51% (active)

Question: For CC1CCCC(C[N+](C)(C)C)C1=O (stereo not drawn), which growth (MOLT-4 leukemia) is on record?
Answer: 75.7%

Question: What about the growth (SR leukemia) of the same molecule?
Answer: 86.8%

Question: What about the growth (RPMI-8226 leukemia) of the same molecule?
Answer: 105%

Question: And the growth (OVCAR-8 ovarian)?
Answer: 108%

Question: And the growth (OVCAR-5 ovarian)?
Answer: 104%

Question: What about the growth (OVCAR-4 ovarian) of the same molecule?
Answer: 93.1%

Question: What about the growth (SK-OV-3 ovarian) of the same molecule?
Answer: 110%

Question: What about the growth (IGROV1 ovarian) of the same molecule?
Answer: 92.3%

Question: What about the growth (OVCAR-3 ovarian) of the same molecule?
Answer: 121%

Question: And the growth (HS 578T breast)?
Answer: 111%

Question: What about the growth (NCI/ADR-RES ovarian) of the same molecule?
Answer: 107%

Question: What about the growth (T-47D breast) of the same molecule?
Answer: 84.5%

Question: And the growth (BT-549 breast)?
Answer: 125%

Question: And the growth (MDA-MB-435 melanoma)?
Answer: 106%

Question: What about the growth (SW-620 colon) of the same molecule?
Answer: 109%

Question: And the growth (MCF7 breast)?
Answer: 103%

Question: What about the growth (HCT-116 colon) of the same molecule?
Answer: 109%

Question: And the growth (HCC-2998 colon)?
Answer: 102%

Question: What about the growth (KM12 colon) of the same molecule?
Answer: 109%

Question: For O=[N+]([O-])CC(c1ccccc1Cl)c1c(-c2ccccc2)[nH]c2ccccc12 (stereo not drawn), which growth (MOLT-4 leukemia) is on record?
Answer: 30.3%

Question: What about the growth (SR leukemia) of the same molecule?
Answer: 18.9%

Question: What about the growth (RPMI-8226 leukemia) of the same molecule?
Answer: 45.2%

Question: What about the growth (OVCAR-8 ovarian) of the same molecule?
Answer: 40.4%

Question: What about the growth (OVCAR-5 ovarian) of the same molecule?
Answer: 69.1%

Question: And the growth (OVCAR-4 ovarian)?
Answer: 66.4%

Question: What about the growth (SK-OV-3 ovarian) of the same molecule?
Answer: 44.1%

Question: And the growth (IGROV1 ovarian)?
Answer: 33.8%

Question: And the growth (OVCAR-3 ovarian)?
Answer: 9.26% (active)

Question: What about the growth (HS 578T breast) of the same molecule?
Answer: 41.2%

Question: What about the growth (NCI/ADR-RES ovarian) of the same molecule?
Answer: 25.5%

Question: What about the growth (T-47D breast) of the same molecule?
Answer: 22.1%

Question: What about the growth (BT-549 breast) of the same molecule?
Answer: 37.3%

Question: And the growth (MDA-MB-435 melanoma)?
Answer: -9.48% (active)

Question: And the growth (SW-620 colon)?
Answer: 25.2%

Question: And the growth (MCF7 breast)?
Answer: 21.8%

Question: What about the growth (HCT-116 colon) of the same molecule?
Answer: 20.3%

Question: What about the growth (HCC-2998 colon) of the same molecule?
Answer: 71.3%

Question: What about the growth (KM12 colon) of the same molecule?
Answer: 26.8%

Question: For COc1ccc(/C=C\c2cc(OC)c(OC)c(OC)c2)cc1OCC(=O)Nc1nc2ccc(F)cc2s1, which growth (MOLT-4 leukemia) is on record?
Answer: 12.5%

Question: And the growth (SR leukemia)?
Answer: 13.8%

Question: And the growth (RPMI-8226 leukemia)?
Answer: 48.3%

Question: What about the growth (OVCAR-8 ovarian) of the same molecule?
Answer: 29.2%

Question: And the growth (OVCAR-5 ovarian)?
Answer: 92.4%

Question: And the growth (OVCAR-4 ovarian)?
Answer: 51.1%

Question: And the growth (SK-OV-3 ovarian)?
Answer: 61.2%

Question: And the growth (IGROV1 ovarian)?
Answer: 17%

Question: What about the growth (OVCAR-3 ovarian) of the same molecule?
Answer: 48.2%

Question: What about the growth (HS 578T breast) of the same molecule?
Answer: 33.8%

Question: What about the growth (NCI/ADR-RES ovarian) of the same molecule?
Answer: 20.2%

Question: And the growth (T-47D breast)?
Answer: 38.3%

Question: What about the growth (BT-549 breast) of the same molecule?
Answer: 53.7%

Question: What about the growth (MDA-MB-435 melanoma) of the same molecule?
Answer: 15.5%

Question: And the growth (SW-620 colon)?
Answer: 42.4%

Question: And the growth (MCF7 breast)?
Answer: 17.1%

Question: What about the growth (HCT-116 colon) of the same molecule?
Answer: 17.5%

Question: What about the growth (HCC-2998 colon) of the same molecule?
Answer: 72%

Question: What about the growth (KM12 colon) of the same molecule?
Answer: 42.1%
